Assay results: publication PMC7862700, “An all-to-all approach to the identification of sequence-specific readers for epigenetic DNA modifications on cytosine”

Experiments:
Experiment in all cases: DAPPL (digital affinity profiling via proximity ligation, sequencing); 10 mM Tris-HCl pH 7.5, 50 mM NaCl, 1 mM DTT, 4% glycerol, room temperature, 30 min; GST-TFs on glutathione beads, 16-mer random dsDNA library, 0.1% formaldehyde crosslink after washing; high values mean tight binding
Conditions in all cases: protein: recombinant; tags: N-terminal GST; dsDNA, one strand shown
FLI1 = target: T1, FLI1 (Homo sapiens, UniProt Q01543 1-452)
T1 sequence: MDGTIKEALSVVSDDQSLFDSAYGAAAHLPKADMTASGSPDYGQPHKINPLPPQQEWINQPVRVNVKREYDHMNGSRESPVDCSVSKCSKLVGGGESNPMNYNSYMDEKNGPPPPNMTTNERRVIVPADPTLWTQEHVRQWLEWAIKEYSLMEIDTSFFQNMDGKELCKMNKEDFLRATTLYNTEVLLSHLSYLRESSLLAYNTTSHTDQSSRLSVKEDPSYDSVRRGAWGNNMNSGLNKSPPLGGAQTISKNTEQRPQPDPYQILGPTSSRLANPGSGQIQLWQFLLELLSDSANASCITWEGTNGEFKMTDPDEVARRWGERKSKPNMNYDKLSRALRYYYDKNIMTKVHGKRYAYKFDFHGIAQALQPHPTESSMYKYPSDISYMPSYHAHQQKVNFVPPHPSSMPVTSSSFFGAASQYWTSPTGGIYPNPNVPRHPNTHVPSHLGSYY
Outline: (§1)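 After expression in yeast as GST fusions, human transcription factors were bound to glutathione beads, DNA-barcoded and mixed with a tag-only sample. The pools were incubated with 200 nmole of a 16-mer random double-stranded DNA library in Tris/NaCl/DTT/glycerol buffer (30 min, room temperature), washed and crosslinked with 0.1% formaldehyde. Proximity ligation with BsaI/T4 ligase ran for 1 h at 37 °C, before PCR amplification and sequencing on an Illumina NextSeq500. Binding signal is a hexamer's read frequency for a factor divided by its frequency for the tag-only sample.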

ELK1 = target: T2, ELK1 (Homo sapiens, UniProt P19419 1-428)
T2 sequence: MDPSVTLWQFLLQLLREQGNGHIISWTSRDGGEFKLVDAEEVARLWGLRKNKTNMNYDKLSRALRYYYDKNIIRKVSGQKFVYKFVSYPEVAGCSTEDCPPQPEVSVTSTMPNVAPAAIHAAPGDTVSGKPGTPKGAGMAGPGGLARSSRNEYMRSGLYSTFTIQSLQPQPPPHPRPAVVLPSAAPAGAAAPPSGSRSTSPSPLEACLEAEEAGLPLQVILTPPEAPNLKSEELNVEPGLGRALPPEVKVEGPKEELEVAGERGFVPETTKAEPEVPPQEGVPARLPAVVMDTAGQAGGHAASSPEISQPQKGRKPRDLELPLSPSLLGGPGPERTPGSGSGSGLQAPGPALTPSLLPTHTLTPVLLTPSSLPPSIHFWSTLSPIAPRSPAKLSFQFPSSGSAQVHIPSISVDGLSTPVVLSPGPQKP
Outline: as §1

GABPA = target: T3, GABPA (Homo sapiens, UniProt Q06546 1-454)
T3 sequence: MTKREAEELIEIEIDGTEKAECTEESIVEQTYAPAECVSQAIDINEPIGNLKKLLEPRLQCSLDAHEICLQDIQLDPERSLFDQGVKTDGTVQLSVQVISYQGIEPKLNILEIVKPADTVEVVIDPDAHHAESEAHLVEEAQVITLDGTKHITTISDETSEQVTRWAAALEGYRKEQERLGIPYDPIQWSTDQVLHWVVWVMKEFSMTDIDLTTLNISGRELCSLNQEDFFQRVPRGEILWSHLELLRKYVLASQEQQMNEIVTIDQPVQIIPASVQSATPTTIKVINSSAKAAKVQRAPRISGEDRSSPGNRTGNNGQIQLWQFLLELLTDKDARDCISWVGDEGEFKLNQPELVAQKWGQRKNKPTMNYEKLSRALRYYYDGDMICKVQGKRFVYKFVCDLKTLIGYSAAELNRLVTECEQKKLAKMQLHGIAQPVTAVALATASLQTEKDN
Outline: as §1

ERG = target: T4, ERG (Homo sapiens, UniProt P11308 1-479)
T4 sequence: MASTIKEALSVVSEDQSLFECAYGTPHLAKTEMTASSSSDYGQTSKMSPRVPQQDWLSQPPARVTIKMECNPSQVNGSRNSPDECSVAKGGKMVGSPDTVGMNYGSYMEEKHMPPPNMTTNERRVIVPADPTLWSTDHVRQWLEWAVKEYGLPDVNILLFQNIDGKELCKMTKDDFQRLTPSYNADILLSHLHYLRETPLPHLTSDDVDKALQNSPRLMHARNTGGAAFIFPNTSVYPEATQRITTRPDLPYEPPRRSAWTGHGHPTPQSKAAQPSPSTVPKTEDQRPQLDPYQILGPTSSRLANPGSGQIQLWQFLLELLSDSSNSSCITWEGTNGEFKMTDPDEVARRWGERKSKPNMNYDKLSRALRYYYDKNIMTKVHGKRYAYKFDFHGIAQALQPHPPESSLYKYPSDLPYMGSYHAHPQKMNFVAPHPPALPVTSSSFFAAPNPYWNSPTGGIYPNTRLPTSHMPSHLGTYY
Outline: as §1

ELF1 = ELF1 (Homo sapiens, UniProt P32519 1-619)
Sequence of ELF1 (P32519 whole entry): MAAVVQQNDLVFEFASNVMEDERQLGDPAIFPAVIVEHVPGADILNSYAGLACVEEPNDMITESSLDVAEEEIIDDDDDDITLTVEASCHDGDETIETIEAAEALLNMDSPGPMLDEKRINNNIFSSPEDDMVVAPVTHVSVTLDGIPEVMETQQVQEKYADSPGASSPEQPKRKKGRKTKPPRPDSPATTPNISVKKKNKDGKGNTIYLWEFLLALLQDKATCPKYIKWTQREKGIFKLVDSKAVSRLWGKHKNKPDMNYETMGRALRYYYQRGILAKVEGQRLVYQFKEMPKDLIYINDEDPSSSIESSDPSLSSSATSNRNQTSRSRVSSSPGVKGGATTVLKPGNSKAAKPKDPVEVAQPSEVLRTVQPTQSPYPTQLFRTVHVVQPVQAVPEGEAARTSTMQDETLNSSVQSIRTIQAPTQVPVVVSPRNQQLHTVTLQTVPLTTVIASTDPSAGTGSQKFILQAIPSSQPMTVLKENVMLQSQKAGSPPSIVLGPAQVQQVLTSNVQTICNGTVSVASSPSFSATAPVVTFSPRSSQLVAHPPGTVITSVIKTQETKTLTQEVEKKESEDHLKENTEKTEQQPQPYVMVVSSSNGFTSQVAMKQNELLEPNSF
Outline: as §1

EHF = target: T5, EHF (Homo sapiens, UniProt Q9NZC4 1-300)
T5 sequence: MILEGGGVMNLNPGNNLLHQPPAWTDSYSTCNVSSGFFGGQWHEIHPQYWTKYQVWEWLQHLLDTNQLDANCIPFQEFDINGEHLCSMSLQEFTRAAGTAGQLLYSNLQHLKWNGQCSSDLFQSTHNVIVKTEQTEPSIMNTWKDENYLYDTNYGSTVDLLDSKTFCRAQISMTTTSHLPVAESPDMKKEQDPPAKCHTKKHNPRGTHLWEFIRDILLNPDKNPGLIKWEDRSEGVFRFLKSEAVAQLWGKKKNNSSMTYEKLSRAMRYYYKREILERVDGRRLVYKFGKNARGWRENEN
Outline: as §1

SPI1 = SPI1 (Homo sapiens, UniProt P17947 1-270)
Outline: as §1

SPIB = SPIB (Homo sapiens, UniProt Q01892 1-262)
Sequence of SPIB (Q01892 whole entry): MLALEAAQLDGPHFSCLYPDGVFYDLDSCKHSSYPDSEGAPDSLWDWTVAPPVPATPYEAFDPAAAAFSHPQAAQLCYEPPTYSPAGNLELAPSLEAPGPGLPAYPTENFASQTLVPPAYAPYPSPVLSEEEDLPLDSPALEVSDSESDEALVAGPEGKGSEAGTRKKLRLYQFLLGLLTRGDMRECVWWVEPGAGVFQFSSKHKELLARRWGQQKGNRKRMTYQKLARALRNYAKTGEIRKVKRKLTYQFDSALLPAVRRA
Outline: as §1

ELK3 = target: T6, ELK3 (Homo sapiens, UniProt P41970 1-407)
T6 sequence: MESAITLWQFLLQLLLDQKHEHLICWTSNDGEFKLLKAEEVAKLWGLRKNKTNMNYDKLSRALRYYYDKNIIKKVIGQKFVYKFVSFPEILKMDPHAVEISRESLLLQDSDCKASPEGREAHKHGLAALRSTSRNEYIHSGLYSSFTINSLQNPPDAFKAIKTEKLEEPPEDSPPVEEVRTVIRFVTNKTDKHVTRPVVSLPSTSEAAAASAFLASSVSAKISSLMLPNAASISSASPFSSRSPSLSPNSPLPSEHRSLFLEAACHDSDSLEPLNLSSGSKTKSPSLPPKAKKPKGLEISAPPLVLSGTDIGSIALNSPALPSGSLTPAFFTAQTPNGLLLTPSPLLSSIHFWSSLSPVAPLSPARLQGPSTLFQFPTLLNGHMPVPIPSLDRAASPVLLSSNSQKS
Outline: as §1

| Sequence | binding signal (FLI1) | binding signal (ELK1) | binding signal (GABPA) | binding signal (ERG) | binding signal (ELF1) | binding signal (EHF) | binding signal (SPI1) | binding signal (SPIB) | binding signal (ELK3) |
| --- | --- | --- | --- | --- | --- | --- | --- | --- | --- |
| CTCAAC | 1.25 fold enrichment (6-mer frequency, TF over GST control) | 1.32 fold enrichment (6-mer frequency, TF over GST control) | 1.33 fold enrichment (6-mer frequency, TF over GST control) | 1.24 fold enrichment (6-mer frequency, TF over GST control) | 1.26 fold enrichment (6-mer frequency, TF over GST control) | 1.18 fold enrichment (6-mer frequency, TF over GST control) | 1.18 fold enrichment (6-mer frequency, TF over GST control) | 1.19 fold enrichment (6-mer frequency, TF over GST control) | 1.28 fold enrichment (6-mer frequency, TF over GST control) |
| CTCAAT | 1.28 fold enrichment (6-mer frequency, TF over GST control) | 1.2 fold enrichment (6-mer frequency, TF over GST control) | 1.28 fold enrichment (6-mer frequency, TF over GST control) | 1.27 fold enrichment (6-mer frequency, TF over GST control) | 1.23 fold enrichment (6-mer frequency, TF over GST control) | 1.25 fold enrichment (6-mer frequency, TF over GST control) | 1.33 fold enrichment (6-mer frequency, TF over GST control) | 1.36 fold enrichment (6-mer frequency, TF over GST control) | 1.34 fold enrichment (6-mer frequency, TF over GST control) |
| TCTCAG | 1.4 fold enrichment (6-mer frequency, TF over GST control) | 1.48 fold enrichment (6-mer frequency, TF over GST control) | 1.42 fold enrichment (6-mer frequency, TF over GST control) | 1.43 fold enrichment (6-mer frequency, TF over GST control) | 1.45 fold enrichment (6-mer frequency, TF over GST control) | 1.43 fold enrichment (6-mer frequency, TF over GST control) | 1.55 fold enrichment (6-mer frequency, TF over GST control) | 1.39 fold enrichment (6-mer frequency, TF over GST control) | 1.39 fold enrichment (6-mer frequency, TF over GST control) |
| CATTCC | 1.29 fold enrichment (6-mer frequency, TF over GST control) | 1.2 fold enrichment (6-mer frequency, TF over GST control) | 1.27 fold enrichment (6-mer frequency, TF over GST control) | 1.25 fold enrichment (6-mer frequency, TF over GST control) | 1.25 fold enrichment (6-mer frequency, TF over GST control) | 1.19 fold enrichment (6-mer frequency, TF over GST control) | 1.25 fold enrichment (6-mer frequency, TF over GST control) | 1.3 fold enrichment (6-mer frequency, TF over GST control) | 1.3 fold enrichment (6-mer frequency, TF over GST control) |
| ATAGAT | 1.16 fold enrichment (6-mer frequency, TF over GST control) | 1.14 fold enrichment (6-mer frequency, TF over GST control) | 1.17 fold enrichment (6-mer frequency, TF over GST control) | 1.11 fold enrichment (6-mer frequency, TF over GST control) | 1.23 fold enrichment (6-mer frequency, TF over GST control) | 1.17 fold enrichment (6-mer frequency, TF over GST control) | 1.07 fold enrichment (6-mer frequency, TF over GST control) | 1.16 fold enrichment (6-mer frequency, TF over GST control) | 1.23 fold enrichment (6-mer frequency, TF over GST control) |
| TTATAC | 1.55 fold enrichment (6-mer frequency, TF over GST control) | 1.42 fold enrichment (6-mer frequency, TF over GST control) | 1.39 fold enrichment (6-mer frequency, TF over GST control) | 1.35 fold enrichment (6-mer frequency, TF over GST control) | 1.4 fold enrichment (6-mer frequency, TF over GST control) | 1.42 fold enrichment (6-mer frequency, TF over GST control) | 1.3 fold enrichment (6-mer frequency, TF over GST control) | 1.43 fold enrichment (6-mer frequency, TF over GST control) | 1.35 fold enrichment (6-mer frequency, TF over GST control) |
| ATCGAC | 1.13 fold enrichment (6-mer frequency, TF over GST control) | 1.11 fold enrichment (6-mer frequency, TF over GST control) | 1.17 fold enrichment (6-mer frequency, TF over GST control) | 1.1 fold enrichment (6-mer frequency, TF over GST control) | 1.24 fold enrichment (6-mer frequency, TF over GST control) | 1.12 fold enrichment (6-mer frequency, TF over GST control) | 1.15 fold enrichment (6-mer frequency, TF over GST control) | 1.11 fold enrichment (6-mer frequency, TF over GST control) | 1.27 fold enrichment (6-mer frequency, TF over GST control) |
| TTTAAG | 1.3 fold enrichment (6-mer frequency, TF over GST control) | 1.33 fold enrichment (6-mer frequency, TF over GST control) | 1.38 fold enrichment (6-mer frequency, TF over GST control) | 1.33 fold enrichment (6-mer frequency, TF over GST control) | 1.34 fold enrichment (6-mer frequency, TF over GST control) | 1.27 fold enrichment (6-mer frequency, TF over GST control) | 1.42 fold enrichment (6-mer frequency, TF over GST control) | 1.31 fold enrichment (6-mer frequency, TF over GST control) | 1.46 fold enrichment (6-mer frequency, TF over GST control) |
